The source of these data is ChEMBL document CHEMBL1961873, “Compounds: GSK PKIS; Assays: Nanosyn kinase panel” (2012).

One may read the inhibition as the drop in the measured response relative to a control, in per cent.

The target of assay [1] is High affinity nerve growth factor receptor (Homo sapiens) (UniProt P04629). The following applies: at 1 µM.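 Also: each value is the mean percent inhibition of TRKA.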
Assay [2] has as its target BDNF/NT-3 growth factors receptor (Homo sapiens) (UniProt Q16620). The following applies: at 0.1 µM.
Assay [3] has the same target. As to conditions: at 1 µM.
Assay [4] has as its target NT-3 growth factor receptor (Homo sapiens) (UniProt Q16288). The following applies: at 0.1 µM.
The target is the same in assay [5]. As to conditions: at 1 µM.
In assay [6] the target is T1, Tyrosine-protein kinase TXK (Homo sapiens) (UniProt P42681).
T1 sequence (whole entry): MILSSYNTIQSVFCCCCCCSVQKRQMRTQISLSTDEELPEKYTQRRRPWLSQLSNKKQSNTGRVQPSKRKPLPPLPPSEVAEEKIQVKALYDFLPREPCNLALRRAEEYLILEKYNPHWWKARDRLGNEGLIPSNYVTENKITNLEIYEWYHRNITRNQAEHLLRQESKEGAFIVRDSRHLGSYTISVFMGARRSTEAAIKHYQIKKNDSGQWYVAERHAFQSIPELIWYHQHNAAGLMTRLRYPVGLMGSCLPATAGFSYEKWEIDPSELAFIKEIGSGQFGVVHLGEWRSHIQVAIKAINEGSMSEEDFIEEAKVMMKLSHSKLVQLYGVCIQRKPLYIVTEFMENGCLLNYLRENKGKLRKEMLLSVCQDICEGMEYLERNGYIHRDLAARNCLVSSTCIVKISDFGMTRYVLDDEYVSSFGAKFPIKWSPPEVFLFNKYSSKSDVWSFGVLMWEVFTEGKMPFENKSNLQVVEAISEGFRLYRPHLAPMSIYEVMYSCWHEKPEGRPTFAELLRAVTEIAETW
As to conditions: at 0.1 µM.

Assay [7] addresses T1, Tyrosine-protein kinase TXK (Homo sapiens). As to conditions: at 1 µM.
In assay [8] the target is Non-receptor tyrosine-protein kinase TYK2 (Homo sapiens) (UniProt P29597). The following applies: at 0.1 µM.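 Also: each value is a mean of the inhibition readings.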
Chain of Non-receptor tyrosine-protein kinase TYK2 (Homo sapiens) (P29597 whole entry): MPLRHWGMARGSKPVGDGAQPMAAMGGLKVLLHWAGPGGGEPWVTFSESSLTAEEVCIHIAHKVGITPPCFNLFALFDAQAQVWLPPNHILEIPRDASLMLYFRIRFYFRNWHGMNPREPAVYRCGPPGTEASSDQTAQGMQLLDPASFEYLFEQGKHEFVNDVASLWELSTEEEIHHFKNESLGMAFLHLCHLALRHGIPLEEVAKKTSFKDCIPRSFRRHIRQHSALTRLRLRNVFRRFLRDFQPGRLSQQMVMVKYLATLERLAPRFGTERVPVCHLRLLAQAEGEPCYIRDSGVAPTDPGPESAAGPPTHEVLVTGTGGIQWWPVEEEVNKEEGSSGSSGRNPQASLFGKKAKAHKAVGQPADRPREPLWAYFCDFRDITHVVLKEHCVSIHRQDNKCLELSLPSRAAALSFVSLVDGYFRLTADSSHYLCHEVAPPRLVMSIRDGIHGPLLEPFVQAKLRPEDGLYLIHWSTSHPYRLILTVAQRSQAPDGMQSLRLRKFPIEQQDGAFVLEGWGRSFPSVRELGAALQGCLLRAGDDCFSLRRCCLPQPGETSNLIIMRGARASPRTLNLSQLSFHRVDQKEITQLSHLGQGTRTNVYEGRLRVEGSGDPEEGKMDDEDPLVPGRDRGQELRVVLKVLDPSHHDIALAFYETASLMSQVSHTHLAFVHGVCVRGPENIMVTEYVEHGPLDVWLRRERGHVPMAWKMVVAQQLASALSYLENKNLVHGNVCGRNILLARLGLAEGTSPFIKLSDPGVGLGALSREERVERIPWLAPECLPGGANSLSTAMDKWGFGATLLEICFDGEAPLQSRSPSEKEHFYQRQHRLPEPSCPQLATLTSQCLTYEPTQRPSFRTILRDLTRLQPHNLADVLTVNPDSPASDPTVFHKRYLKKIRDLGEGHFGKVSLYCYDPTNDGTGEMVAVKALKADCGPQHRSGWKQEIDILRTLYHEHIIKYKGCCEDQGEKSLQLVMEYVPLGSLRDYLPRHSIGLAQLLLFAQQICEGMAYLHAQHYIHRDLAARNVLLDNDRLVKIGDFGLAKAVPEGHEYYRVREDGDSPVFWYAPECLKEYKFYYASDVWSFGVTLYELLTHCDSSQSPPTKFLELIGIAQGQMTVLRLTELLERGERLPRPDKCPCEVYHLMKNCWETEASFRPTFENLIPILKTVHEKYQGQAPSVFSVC
The target of assay [9] is T2, Dual specificity protein kinase TTK (Homo sapiens) (UniProt P33981).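 Also: reported figures are mean TTK inhibition at 1 µM.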
T2 sequence (whole entry): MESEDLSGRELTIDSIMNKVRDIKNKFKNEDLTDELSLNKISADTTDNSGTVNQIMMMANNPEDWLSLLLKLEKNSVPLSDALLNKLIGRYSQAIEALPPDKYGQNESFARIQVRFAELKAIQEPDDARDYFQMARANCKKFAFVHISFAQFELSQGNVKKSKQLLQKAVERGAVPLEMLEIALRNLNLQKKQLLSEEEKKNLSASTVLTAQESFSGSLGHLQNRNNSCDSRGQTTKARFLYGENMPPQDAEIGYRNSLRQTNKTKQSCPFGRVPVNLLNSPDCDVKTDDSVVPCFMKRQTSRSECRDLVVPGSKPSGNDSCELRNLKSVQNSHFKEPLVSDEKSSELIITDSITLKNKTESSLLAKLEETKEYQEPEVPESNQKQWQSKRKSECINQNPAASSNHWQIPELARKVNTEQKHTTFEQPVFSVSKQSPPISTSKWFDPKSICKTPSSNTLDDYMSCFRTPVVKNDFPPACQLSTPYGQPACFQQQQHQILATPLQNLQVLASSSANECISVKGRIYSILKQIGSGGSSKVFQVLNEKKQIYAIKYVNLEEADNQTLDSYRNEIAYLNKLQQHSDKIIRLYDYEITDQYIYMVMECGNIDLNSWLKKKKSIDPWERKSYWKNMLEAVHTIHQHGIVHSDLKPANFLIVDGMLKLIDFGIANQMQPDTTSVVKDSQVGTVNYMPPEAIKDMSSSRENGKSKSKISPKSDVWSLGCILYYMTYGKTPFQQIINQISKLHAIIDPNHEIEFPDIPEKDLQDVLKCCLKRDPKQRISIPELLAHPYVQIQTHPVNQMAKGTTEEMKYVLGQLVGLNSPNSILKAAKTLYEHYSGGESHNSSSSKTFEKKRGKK
As to conditions: at 1 µM.

For assay [10], the target named is T3, Aurora kinase A (Homo sapiens) (UniProt O14965).
T3 sequence (whole entry): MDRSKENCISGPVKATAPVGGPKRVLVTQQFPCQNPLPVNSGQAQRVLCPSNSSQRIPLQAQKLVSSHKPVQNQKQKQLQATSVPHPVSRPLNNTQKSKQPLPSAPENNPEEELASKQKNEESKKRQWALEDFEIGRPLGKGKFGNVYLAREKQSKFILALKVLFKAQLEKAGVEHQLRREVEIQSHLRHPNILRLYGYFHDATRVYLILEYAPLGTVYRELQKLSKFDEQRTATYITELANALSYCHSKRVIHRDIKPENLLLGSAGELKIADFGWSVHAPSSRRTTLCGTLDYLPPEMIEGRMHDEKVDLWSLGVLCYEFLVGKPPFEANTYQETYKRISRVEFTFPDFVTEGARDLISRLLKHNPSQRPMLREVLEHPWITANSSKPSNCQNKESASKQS
As to conditions: at 0.1 µM.

Assay [11] concerns the target T3, Aurora kinase A (Homo sapiens). As to conditions: at 1 µM.
Assay [12] concerns the target Aurora kinase B (Homo sapiens) (UniProt Q96GD4). The following applies: at 0.1 µM.
For assay [13] the target is unchanged. As to conditions: at 1 µM.
For assay [14], the target named is T4, Aurora kinase C (Homo sapiens) (UniProt Q9UQB9).
T4 sequence (whole entry): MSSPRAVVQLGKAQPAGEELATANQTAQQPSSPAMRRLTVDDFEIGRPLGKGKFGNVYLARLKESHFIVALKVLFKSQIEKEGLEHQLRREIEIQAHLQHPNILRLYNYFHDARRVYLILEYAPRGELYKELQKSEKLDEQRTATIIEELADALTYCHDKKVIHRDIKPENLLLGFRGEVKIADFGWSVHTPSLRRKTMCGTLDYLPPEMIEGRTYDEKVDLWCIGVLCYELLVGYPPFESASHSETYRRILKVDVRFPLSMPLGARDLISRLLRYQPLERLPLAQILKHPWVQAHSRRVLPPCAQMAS
As to conditions: at 0.1 µM.

The target of assay [15] is T4, Aurora kinase C (Homo sapiens). The following applies: at 1 µM.
In assay [16] the target is Serine/threonine-protein kinase 10 (Homo sapiens) (UniProt O94804). The following applies: at 0.1 µM.
Chain of Serine/threonine-protein kinase 10 (Homo sapiens) (O94804 whole entry, looked up): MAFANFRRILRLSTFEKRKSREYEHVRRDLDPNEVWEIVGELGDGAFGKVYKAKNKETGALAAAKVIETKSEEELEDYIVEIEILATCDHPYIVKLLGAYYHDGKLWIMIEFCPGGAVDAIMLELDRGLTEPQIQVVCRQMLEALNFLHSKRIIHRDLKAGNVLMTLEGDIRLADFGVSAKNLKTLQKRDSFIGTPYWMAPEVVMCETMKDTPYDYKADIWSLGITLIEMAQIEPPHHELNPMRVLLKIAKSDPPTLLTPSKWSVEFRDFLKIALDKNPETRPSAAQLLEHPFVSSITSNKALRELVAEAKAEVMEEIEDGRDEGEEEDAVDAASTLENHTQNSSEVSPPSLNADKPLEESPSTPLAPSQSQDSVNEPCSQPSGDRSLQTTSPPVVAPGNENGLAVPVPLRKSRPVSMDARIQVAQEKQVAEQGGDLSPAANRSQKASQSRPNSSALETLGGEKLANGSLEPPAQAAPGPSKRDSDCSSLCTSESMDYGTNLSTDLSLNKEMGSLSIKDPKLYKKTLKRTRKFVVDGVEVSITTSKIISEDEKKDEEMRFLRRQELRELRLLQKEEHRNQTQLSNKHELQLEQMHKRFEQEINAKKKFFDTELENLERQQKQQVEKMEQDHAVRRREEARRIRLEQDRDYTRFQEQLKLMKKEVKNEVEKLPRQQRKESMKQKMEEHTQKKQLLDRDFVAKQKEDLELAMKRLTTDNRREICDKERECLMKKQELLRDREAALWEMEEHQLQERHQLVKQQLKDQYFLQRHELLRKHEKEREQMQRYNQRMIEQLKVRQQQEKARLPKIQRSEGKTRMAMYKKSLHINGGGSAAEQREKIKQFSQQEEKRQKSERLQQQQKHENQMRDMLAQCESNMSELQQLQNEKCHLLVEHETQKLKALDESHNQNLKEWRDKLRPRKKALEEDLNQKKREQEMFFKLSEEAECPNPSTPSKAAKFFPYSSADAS
Assay [17] shares this target. The following applies: at 1 µM.
The target of assay [18] is T5, Mitogen-activated protein kinase kinase kinase kinase 2 (Homo sapiens) (UniProt Q12851).
T5 sequence (whole entry): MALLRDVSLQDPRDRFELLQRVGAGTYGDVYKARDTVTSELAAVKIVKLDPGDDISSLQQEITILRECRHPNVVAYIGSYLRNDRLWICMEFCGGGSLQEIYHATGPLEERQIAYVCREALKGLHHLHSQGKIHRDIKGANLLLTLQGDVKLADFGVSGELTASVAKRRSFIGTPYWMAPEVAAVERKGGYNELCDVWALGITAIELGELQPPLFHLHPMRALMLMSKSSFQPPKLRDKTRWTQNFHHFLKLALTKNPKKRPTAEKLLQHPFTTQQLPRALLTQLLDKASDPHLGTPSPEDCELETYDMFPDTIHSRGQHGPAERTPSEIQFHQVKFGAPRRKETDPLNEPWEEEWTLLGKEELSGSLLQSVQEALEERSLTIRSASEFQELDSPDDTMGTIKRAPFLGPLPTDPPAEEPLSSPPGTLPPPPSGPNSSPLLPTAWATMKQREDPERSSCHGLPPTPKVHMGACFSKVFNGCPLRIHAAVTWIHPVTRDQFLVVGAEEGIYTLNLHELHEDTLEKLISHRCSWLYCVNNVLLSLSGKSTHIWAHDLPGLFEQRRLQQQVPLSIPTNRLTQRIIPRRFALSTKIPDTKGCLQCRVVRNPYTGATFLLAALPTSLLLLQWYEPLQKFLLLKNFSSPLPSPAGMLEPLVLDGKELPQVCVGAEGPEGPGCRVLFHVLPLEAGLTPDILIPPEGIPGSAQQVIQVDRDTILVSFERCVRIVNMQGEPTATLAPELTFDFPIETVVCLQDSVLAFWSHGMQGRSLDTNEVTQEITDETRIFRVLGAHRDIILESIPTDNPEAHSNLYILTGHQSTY
The following applies: at 0.1 µM.

Assay [19] addresses T5, Mitogen-activated protein kinase kinase kinase kinase 2 (Homo sapiens). The following applies: at 1 µM.
For assay [20], the target named is Mitogen-activated protein kinase kinase kinase kinase 4 (Homo sapiens) (UniProt O95819). As to conditions: at 0.1 µM.

Chain of High affinity nerve growth factor receptor (Homo sapiens) (P04629 33-796 limits assumed): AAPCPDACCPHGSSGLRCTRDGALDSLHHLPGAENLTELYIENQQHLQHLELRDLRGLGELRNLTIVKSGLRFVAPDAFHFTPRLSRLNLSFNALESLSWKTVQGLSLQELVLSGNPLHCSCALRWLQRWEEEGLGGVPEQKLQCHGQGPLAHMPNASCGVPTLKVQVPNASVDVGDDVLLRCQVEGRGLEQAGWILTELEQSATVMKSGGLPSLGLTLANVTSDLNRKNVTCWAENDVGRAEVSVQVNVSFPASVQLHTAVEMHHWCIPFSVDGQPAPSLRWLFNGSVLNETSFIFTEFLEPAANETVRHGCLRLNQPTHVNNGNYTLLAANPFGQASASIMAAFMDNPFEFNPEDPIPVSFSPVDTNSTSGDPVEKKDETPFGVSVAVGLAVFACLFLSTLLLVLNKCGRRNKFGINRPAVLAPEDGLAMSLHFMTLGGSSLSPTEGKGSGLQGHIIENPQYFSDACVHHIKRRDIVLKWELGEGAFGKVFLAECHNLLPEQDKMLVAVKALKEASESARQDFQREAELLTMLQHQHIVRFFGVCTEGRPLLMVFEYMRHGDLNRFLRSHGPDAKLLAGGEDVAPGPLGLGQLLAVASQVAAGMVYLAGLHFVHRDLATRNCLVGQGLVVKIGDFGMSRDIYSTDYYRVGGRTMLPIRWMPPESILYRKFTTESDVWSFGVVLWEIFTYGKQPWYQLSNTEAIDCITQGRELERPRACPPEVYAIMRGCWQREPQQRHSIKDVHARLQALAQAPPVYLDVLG
Chain of Aurora kinase B (Homo sapiens) (Q96GD4 whole entry): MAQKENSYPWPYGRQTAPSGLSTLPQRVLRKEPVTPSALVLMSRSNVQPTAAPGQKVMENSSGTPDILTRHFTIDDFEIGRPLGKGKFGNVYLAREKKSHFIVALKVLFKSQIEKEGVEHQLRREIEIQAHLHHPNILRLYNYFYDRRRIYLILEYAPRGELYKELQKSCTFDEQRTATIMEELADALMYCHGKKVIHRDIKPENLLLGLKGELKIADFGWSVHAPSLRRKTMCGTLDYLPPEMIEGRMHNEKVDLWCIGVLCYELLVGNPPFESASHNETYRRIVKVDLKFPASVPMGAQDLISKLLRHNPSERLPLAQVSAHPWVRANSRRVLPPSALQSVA
Chain of BDNF/NT-3 growth factors receptor (Homo sapiens) (Q16620 32-822 limits assumed): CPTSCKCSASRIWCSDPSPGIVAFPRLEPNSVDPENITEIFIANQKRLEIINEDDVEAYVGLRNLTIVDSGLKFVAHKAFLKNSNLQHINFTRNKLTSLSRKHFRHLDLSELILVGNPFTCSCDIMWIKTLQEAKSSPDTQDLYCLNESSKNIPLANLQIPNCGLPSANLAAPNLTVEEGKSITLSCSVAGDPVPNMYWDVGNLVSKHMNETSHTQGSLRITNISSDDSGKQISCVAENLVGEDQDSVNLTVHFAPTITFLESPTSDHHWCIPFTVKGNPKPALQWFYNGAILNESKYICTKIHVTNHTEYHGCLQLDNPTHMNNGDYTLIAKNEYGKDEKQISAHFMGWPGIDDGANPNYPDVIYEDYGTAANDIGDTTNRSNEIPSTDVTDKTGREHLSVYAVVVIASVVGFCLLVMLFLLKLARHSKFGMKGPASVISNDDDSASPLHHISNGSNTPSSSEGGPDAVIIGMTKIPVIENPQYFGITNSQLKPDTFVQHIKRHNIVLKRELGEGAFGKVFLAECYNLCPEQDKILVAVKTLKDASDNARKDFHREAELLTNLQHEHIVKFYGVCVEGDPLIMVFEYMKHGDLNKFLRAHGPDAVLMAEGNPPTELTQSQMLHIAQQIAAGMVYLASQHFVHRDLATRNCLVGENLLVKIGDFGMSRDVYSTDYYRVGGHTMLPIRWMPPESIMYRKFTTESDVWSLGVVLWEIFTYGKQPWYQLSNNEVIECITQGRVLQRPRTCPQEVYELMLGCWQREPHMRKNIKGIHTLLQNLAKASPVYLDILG
Chain of NT-3 growth factor receptor (Homo sapiens) (Q16288 32-839 limits assumed): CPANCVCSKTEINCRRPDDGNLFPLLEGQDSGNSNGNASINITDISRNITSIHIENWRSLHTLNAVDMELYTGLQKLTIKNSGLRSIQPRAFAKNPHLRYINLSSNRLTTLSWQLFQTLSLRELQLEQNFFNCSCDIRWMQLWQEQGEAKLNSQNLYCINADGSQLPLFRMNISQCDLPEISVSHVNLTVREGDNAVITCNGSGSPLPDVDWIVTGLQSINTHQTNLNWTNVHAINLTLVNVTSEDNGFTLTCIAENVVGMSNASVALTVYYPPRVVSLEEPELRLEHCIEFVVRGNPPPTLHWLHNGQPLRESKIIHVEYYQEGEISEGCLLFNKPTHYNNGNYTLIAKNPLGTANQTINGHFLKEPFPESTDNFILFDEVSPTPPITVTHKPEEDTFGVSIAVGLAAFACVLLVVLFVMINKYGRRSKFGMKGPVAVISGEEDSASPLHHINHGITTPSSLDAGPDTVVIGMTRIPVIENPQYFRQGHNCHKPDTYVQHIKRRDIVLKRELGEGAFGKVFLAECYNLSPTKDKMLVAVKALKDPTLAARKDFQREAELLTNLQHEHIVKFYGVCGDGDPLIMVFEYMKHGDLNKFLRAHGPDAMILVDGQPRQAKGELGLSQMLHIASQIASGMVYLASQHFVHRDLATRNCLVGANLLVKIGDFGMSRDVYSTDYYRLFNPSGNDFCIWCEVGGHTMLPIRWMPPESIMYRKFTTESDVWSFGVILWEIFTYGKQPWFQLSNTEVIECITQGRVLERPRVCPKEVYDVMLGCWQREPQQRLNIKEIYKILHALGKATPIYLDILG

For `CN(C)CCOc1ccc(-c2cc(-c3ccc4c(c3)CCC4=NO)c(-c3ccncc3)o2)cc1`, the inhibition in [1] was -2.77%; in assay [2], -0.06%; in [3], 1.62%; in assay [4] it was 0.94%; in [5], -0.98%; in assay [6], 0.73%. Further, the inhibition in assay [7] is 3.15%; in assay [8], 0.89%; in [9] it was 1.15%; in [10], 0.13%; in assay [11], 0.04%; in assay [12], -1.06%. The inhibition in [13] amounted to 1.93%; in assay [14], 0.74%; in assay [15] it was 7.21%; in assay [16] it was 16.8%; in [17], 62.6%; in assay [18], 2.2%. In addition, the inhibition in assay [19] was 5.27%; in assay [20] it was 0.91%.

With `c1ccc(Oc2ccc(Nc3ncc(-c4ccccc4)o3)cc2)cc1`, the inhibition in assay [1] is 3.28%; in [2], 0.87%; in assay [3], 2.96%; in assay [4], 0.46%; in assay [5], 1.12%; in assay [6], 1.51%. Besides, the inhibition in [7] is 3.57%; in [8], -0.13%; in assay [9], 5.67%; in assay [10] it was 1.36%; in assay [11], 10.2%; in [12], 2.17%. Besides, the inhibition in [13] is 7.16%; in assay [14], 0.67%; in assay [15], -1.26%; in [16] it was 0.49%; in [17] it was 2.71%; in assay [18], 1.08%. Moreover, the inhibition turned out to be 1.62% in [19] and 3.28% in assay [20].

Take `COc1cc2ncn(-c3cc(OCc4ccccc4C(F)(F)F)c(C(C)=O)s3)c2cc1OC`: the inhibition is 1.61% in assay [1]; 1.74% in assay [2]; 2.56% in assay [3]; 0.64% in assay [4]; 4.16% in [5]; -0.06% in [6]. In addition, the inhibition was 5.24% in assay [7]; -1.78% in [8]; 8.19% in assay [9]; 2.64% in [10]; 4.46% in assay [11]; 7.82% in assay [12]. The inhibition was determined as 9.68% in assay [13]; 3% in assay [14]; 11.9% in assay [15]; 10.5% in assay [16]; 42.8% in assay [17]; 2.18% in [18]. Moreover, the inhibition in [19] amounted to 7.42%; in assay [20] it was 4.05%.

With `CCN(CC)Cc1ccc(Nc2nccc(-c3cnn4ncccc34)n2)cc1`, the inhibition was found to be 12.1% in assay [1]; 4.49% in [2]; 7.47% in assay [3]; 2.83% in assay [4]; 5.86% in [5]; 0.47% in [6]. Besides, the inhibition is 1.91% in [7]; -7.84% in [8]; 29.4% in assay [9]; 4.39% in assay [10]; 34.3% in [11]; 27.5% in assay [12]. Further, the inhibition worked out at 63.7% in [13]; 38% in assay [14]; 84.6% in [15]; 7.37% in assay [16]; 18% in assay [17]; 3.21% in assay [18]. Moreover, the inhibition in [19] stood at 21.2%; in [20] it was 5.41%.
